Assay results reported in PubChem BioAssay (Tox21).
Results filed as inconclusive are left out. Where a call stands in place of a potency, no number is given. Active and inactive are the calls of the source. Unless noted, calls come from the whole dose curve; as a rule, active = well fitted curve in the direction sought with a large enough effect in the repeat runs; inconclusive = weak or mixed curves; inactive = no such curve, though single readings can be large; an effect the other way counts as inactive or inconclusive.

How the values were obtained:
[1] = qHTS assay to identify small molecule agonists of the estrogen receptor alpha (ER-alpha) signaling pathway in the presence of an antagonist - cell viability counter screen (AID 1259386); note: nearly all actives have a fitted effect of over 30% in size; note: potency is the fitted concentration of half-maximal effect
Outline: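 Compounds tested at 15 concentrations for 22 h at 37C alongside 10.0nM (final) ICI-182,780 antagonist, in VM7Luc4E2 cells grown in phenol red-free, charcoal-stripped medium. Viability read by CellTiter-Fluor fluorescence after 1 h reagent incubation.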

[2] = biological target: Progesterone receptor (Homo sapiens) (UniProt P06401); experiment: qHTS assay to identify small molecule agonists of the progesterone receptor (PR) signaling pathway (AID 1346784; calls by dose curve; note: nearly all actives have a fitted effect of over 30% in size; note: potency is the fitted concentration of half-maximal effect)
Chain of Progesterone receptor (Homo sapiens) (P06401 whole entry, looked up): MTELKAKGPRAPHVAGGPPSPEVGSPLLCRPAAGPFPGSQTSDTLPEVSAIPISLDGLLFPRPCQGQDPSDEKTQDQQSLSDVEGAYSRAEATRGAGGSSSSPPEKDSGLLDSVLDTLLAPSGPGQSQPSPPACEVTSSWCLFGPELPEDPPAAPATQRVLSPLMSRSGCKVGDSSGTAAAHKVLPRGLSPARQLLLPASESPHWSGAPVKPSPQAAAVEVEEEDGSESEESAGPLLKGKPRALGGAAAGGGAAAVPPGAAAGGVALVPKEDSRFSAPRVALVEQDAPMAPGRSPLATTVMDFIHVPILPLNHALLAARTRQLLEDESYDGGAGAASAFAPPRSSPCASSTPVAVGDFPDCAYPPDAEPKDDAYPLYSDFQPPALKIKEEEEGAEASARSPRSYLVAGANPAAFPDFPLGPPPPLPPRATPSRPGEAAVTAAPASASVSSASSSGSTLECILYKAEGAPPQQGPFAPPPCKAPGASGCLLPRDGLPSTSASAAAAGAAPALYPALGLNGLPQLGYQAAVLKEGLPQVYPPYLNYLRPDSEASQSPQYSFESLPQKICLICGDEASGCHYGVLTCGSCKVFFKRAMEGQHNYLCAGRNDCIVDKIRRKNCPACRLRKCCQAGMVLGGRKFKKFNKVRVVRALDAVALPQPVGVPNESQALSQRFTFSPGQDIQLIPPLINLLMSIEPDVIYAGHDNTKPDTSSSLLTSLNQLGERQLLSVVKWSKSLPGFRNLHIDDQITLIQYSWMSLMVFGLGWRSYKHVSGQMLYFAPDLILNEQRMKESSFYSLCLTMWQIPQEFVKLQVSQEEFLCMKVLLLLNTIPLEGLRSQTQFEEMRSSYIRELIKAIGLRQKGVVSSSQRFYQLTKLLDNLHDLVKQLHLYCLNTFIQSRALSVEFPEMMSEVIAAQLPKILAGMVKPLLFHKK
Outline: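 PR-UAS-bla HEK 293T cells carrying a UAS-driven beta-lactamase reporter were seeded in medium with 2% charcoal-stripped FBS, preincubated 6 hr at 37C, then exposed to compounds in DMSO for 16 hr; agonism was read by LiveBLAzer B/G FRET fluorescence.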

[3] = qHTS assay to identify small molecule antagonists of the progesterone receptor (PR) signaling pathway - cell viability counter screen (AID 1346798); note: nearly all actives have a fitted effect of over 50% in size; note: potency is the fitted concentration of half-maximal effect
Outline: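 PR-UAS-bla HEK293T cells in medium with 2% charcoal-stripped FBS were treated with compounds plus R5020 for 16 hr at 37C. Cell viability was then read by CellTiter-Glo luminescence after 30 min at room temperature in the same wells.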

[4] = qHTS assay to identify small molecule agonists of the progesterone receptor (PR) signaling pathway - cell viability counter screen (AID 1346799; calls by dose curve; note: nearly all actives have a fitted effect of over 45% in size; note: potency is the fitted concentration of half-maximal effect)
Outline: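 PR-UAS-bla HEK293T cells, 3,000 per well in medium with 2% charcoal-stripped FBS, were preincubated 6 hr at 37C, then exposed to compounds for 16 hr; viability was read as CellTiter-Glo luminescence after 30 min at room temperature.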

[5] = qHTS assay to identify small molecule antagonists of the TGF-beta/Smad signaling pathway - cell viability counter screen (AID 1346824); note: nearly all actives have a fitted effect of over 50% in size; note: potency is the fitted concentration of half-maximal effect
Outline: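 Cytotoxicity counter-screen run in the same wells as the beta-lactamase Smad reporter read: CellTiter-Glo luminescence after 30 min at room temperature. HEK 293T SBE-bla cells had 5 hr compound exposure at 37 C with TGF-beta1 (0.25 ng/mL stock).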

[6] = qHTS assay to identify small molecule agonists of the TGF-beta/Smad signaling pathway - cell viability counter screen (AID 1346829); note: nearly all actives have a fitted effect of over 45% in size; note: potency is the fitted concentration of half-maximal effect
Outline: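 Compound-treated SBE-bla HEK 293T cells (5 hr, 37 C) were assessed for viability with CellTiter-Glo in parallel with the reporter read.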

[7] = qHTS assay to identify small molecule agonists of the TGF-beta/Smad signaling pathway (AID 1346859; active = well fitted activation curve with a large enough effect in the signal ratio in the repeat runs, not every such curve was filed as active; the % refers to the signal ratio; note: potency is the fitted concentration of half-maximal effect; for activation: series mostly up to about 77 µM)
Outline: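 HEK 293T cells stably carrying a beta-lactamase reporter driven by the Smad binding element were seeded overnight, exposed to DMSO-dissolved compounds for 5 hr at 37 C, 5% CO2, then loaded with FRET substrate for 2 hr at room temperature.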

[8] = biological target: Thyrotropin-releasing hormone receptor (Homo sapiens) (UniProt P34981); experiment: qHTS assay to identify small molecule antagonists of the thyrotropin-releasing hormone receptor (TRHR) signaling pathway (AID 1346877; active = well fitted inhibition curve with a large enough effect in the repeat runs, not every such curve was filed as active; note: series mostly up to about 51 µM)
Chain of Thyrotropin-releasing hormone receptor (Homo sapiens) (P34981 whole entry, looked up): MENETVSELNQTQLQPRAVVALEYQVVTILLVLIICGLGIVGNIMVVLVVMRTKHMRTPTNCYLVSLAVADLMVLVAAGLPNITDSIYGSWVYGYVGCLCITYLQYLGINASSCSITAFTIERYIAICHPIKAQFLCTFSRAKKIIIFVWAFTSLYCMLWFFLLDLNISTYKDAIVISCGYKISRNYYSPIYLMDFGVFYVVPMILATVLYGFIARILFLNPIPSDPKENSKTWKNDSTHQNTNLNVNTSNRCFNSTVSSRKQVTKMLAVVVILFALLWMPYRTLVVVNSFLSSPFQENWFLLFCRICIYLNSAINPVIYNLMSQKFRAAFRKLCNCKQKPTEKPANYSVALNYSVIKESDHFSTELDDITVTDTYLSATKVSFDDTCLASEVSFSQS
Outline: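 Antagonist mode: after a 5 min room-temperature compound exposure, cells were stimulated with 1 nM (final) TRH. Dye-loaded TRHR-HEK293 cells were used, and calcium-dependent fluorescence was followed for 3 min, with 15-point titrations run in triplicate.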

[9] = biological target: Thyrotropin-releasing hormone receptor (Homo sapiens) (UniProt P34981); experiment: qHTS assay to identify small molecule agonists of the thyrotropin-releasing hormone receptor (TRHR) signaling pathway (AID 1346891; calls by dose curve; note: series mostly up to about 58 µM)
Outline: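 TRHR-expressing HEK293 cells were plated 18 h at 37 °C/5% CO2, loaded with calcium dye 2 h at 37 °C, then given compound in DMSO; fluorescence was read kinetically for 3 min at 1 s intervals.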

[10] = biological target: Progesterone receptor (Homo sapiens) (UniProt P06401); experiment: qHTS assay to identify small molecule antagonists of the progesterone receptor (PR) signaling pathway (AID 1346795; active = well fitted inhibition curve with a large enough effect in the signal ratio in the repeat runs, not every such curve was filed as active; the % refers to the signal ratio; note: potency is the fitted concentration of half-maximal effect)
Outline: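 PR-UAS-bla HEK293T cells carrying a UAS-driven beta-lactamase reporter were plated in medium with 2% charcoal-stripped FBS and rested 6 hr at 37C. Compounds were added with 1 nM R5020 (final) for 16 hr, then FRET substrate loaded 2 hr at room temperature.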

Question: For `c1ccc(CSCc2ccccc2)cc1`, which Potency [1] is on record?
Answer: inactive

Question: And the Potency [2]?
Answer: inactive

Question: What about the Potency [3] of the same compound?
Answer: inactive

Question: What about the Potency [4] of the same compound?
Answer: inactive

Question: What about the Potency [5] of the same compound?
Answer: inactive

Question: What about the Potency [6] of the same compound?
Answer: inactive

Question: What about the Potency [7] of the same compound?
Answer: inactive

Question: And the Potency [8]?
Answer: inactive

Question: What about the Potency [9] of the same compound?
Answer: inactive

Question: Which results are given for `CCCCN1C(=O)[C@@H]([C@H](O)C2CCCCC2)NC(=O)C12CCN(Cc1ccc(Oc3ccc(C(=O)O)cc3)cc1)CC2`?
Answer: Potency [1]: inactive; Potency [2]: inactive; Potency [3]: inactive; Potency [5]: inactive; Potency [6]: inactive; Potency [8]: inactive

Question: For `C[C@@H](NCCCc1cccc(C(F)(F)F)c1)c1cccc2ccccc12`, which Potency [1] is on record?
Answer: inactive

Question: And the Potency [2]?
Answer: inactive

Question: And the Potency [3]?
Answer: 26.6 µM (active)

Question: And the Potency [4]?
Answer: 23.7 µM (active)

Question: And the Potency [8]?
Answer: inactive

Question: What about the Potency [9] of the same compound?
Answer: inactive

Question: Which Potency [1] does the source give for `CCCCCCCCn1sc(Cl)c(Cl)c1=O` here?
Answer: inactive

Question: And the Potency [2]?
Answer: inactive

Question: What about the Potency [3] of the same compound?
Answer: inactive

Question: What about the Potency [4] of the same compound?
Answer: inactive

Question: And the Potency [5]?
Answer: 21.9 µM (active)

Question: And the Potency [6]?
Answer: 34.7 µM (active)

Question: And the Potency [9]?
Answer: inactive

Question: For `CCCN(CCC)C(=O)C(CCC(=O)OCCCN1CCN(CCOC(=O)Cc2c(C)n(C(=O)c3ccc(Cl)cc3)c3ccc(OC)cc23)CC1)NC(=O)c1ccccc1` (stereo not drawn), which Potency [1] is on record?
Answer: 21.1 µM (active)

Question: What about the Potency [2] of the same compound?
Answer: inactive

Question: What about the Potency [3] of the same compound?
Answer: inactive

Question: And the Potency [4]?
Answer: inactive

Question: And the Potency [6]?
Answer: inactive

Question: Which results are given for `COc1ccc(-c2ccc3cc(C(=O)O)ccc3c2)cc1C12CC3CC(CC(C3)C1)C2`?
Answer: Potency [1]: inactive; Potency [2]: inactive; Potency [3]: inactive; Potency [4]: inactive; Potency [5]: inactive; Potency [7]: inactive; Potency [8]: inactive

Question: With `CC(C)(C)CC(C)(C)c1ccc(OCCOCC[N+](C)(C)Cc2ccccc2)cc1` as the compound, how does the Potency [1] read?
Answer: 61.1 µM (active)

Question: And the Potency [2]?
Answer: inactive

Question: And the Potency [3]?
Answer: 54.4 µM (active)

Question: And the Potency [4]?
Answer: 48.5 µM (active)

Question: And the Potency [6]?
Answer: 43.6 µM (active)

Question: And the Potency [7]?
Answer: inactive

Question: With `O=[N+]([O-])c1cc(Cl)c(Cl)c(Cl)c1Cl` as the compound, how does the Potency [1] read?
Answer: inactive

Question: What about the Potency [2] of the same compound?
Answer: inactive

Question: What about the Potency [3] of the same compound?
Answer: inactive

Question: What about the Potency [4] of the same compound?
Answer: inactive

Question: What about the Potency [5] of the same compound?
Answer: inactive

Question: And the Potency [6]?
Answer: inactive

Question: What about the Potency [8] of the same compound?
Answer: inactive

Question: What does the source list for `Cc1cc2c(cc1C(F)(F)F)N(C(=O)Nc1ccc(Oc3cccnc3C)nc1)CC2`?
Answer: Potency [1]: inactive; Potency [2]: inactive; Potency [4]: inactive; Potency [6]: inactive

Question: With `Nc1c2ccccc2nc2ccccc12` as the compound, how does the Potency [1] read?
Answer: inactive

Question: What about the Potency [2] of the same compound?
Answer: 4.79 µM (active)

Question: What about the Potency [5] of the same compound?
Answer: inactive

Question: And the Potency [6]?
Answer: inactive

Question: And the Potency [7]?
Answer: 23.9 µM (active)

Question: What does the source list for `Nc1c(Cl)cc(Cl)cc1Cl`?
Answer: Potency [1]: inactive; Potency [2]: inactive; Potency [3]: inactive; Potency [4]: inactive; Potency [6]: inactive; Potency [7]: inactive; Potency [8]: inactive; Potency [9]: inactive

Question: For `O=c1[nH]sc2cc(Cl)ccc12`, which Potency [1] is on record?
Answer: inactive

Question: What about the Potency [2] of the same compound?
Answer: inactive

Question: What about the Potency [4] of the same compound?
Answer: inactive

Question: And the Potency [5]?
Answer: inactive

Question: What about the Potency [6] of the same compound?
Answer: inactive

Question: And the Potency [7]?
Answer: inactive

Question: And the Potency [8]?
Answer: inactive

Question: And the Potency [9]?
Answer: inactive

Question: What does the source list for `Nc1cc(C(F)(F)F)ccc1S`?
Answer: Potency [1]: inactive; Potency [2]: inactive; Potency [3]: 13.3 µM (active); Potency [5]: inactive; Potency [6]: inactive; Potency [7]: inactive; Potency [8]: inactive; Potency [9]: inactive

Question: What does the source list for `CC(C)(C)c1ccc(C(=O)O)cc1`?
Answer: Potency [1]: inactive; Potency [3]: inactive; Potency [4]: inactive; Potency [5]: inactive; Potency [6]: inactive; Potency [7]: inactive

Question: Which results are given for `CSc1ccc2c(c1)C(N1CCN(C)CC1)Cc1ccccc1S2` (stereo not drawn)?
Answer: Potency [1]: inactive; Potency [10]: 26.6 µM (active); Potency [3]: 26.6 µM (active); Potency [4]: 33.5 µM (active); Potency [5]: inactive; Potency [6]: inactive; Potency [7]: inactive; Potency [8]: inactive

Question: With `C/C(=C(/OCCOc1ccc(Cl)cc1)c1ccc(Cl)cc1Cl)n1ccnc1` as the compound, how does the Potency [1] read?
Answer: inactive

Question: What about the Potency [3] of the same compound?
Answer: 13.3 µM (active)

Question: What about the Potency [4] of the same compound?
Answer: 16.8 µM (active)

Question: And the Potency [5]?
Answer: inactive

Question: What about the Potency [6] of the same compound?
Answer: inactive

Question: And the Potency [7]?
Answer: inactive

Question: For `CN1CCN(CCC(=O)N2c3ccccc3Sc3ccc(C(F)(F)F)cc32)CC1`, which Potency [1] is on record?
Answer: inactive

Question: What about the Potency [10] of the same compound?
Answer: 26.6 µM (active)

Question: And the Potency [3]?
Answer: 18.8 µM (active)

Question: What about the Potency [4] of the same compound?
Answer: 23.7 µM (active)

Question: What about the Potency [6] of the same compound?
Answer: inactive

Question: And the Potency [7]?
Answer: inactive

Question: What about the Potency [8] of the same compound?
Answer: inactive

Question: Which results are given for `CCCC/C=C/CCCCO`?
Answer: Potency [1]: inactive; Potency [10]: inactive; Potency [3]: inactive; Potency [4]: inactive; Potency [5]: inactive; Potency [6]: inactive; Potency [7]: inactive; Potency [8]: inactive; Potency [9]: inactive

Question: For `CC(=O)N1CCN(c2ccc(OC[C@H]3CO[C@](Cn4ccnc4)(c4ccc(Cl)cc4Cl)O3)cc2)CC1`, which Potency [1] is on record?
Answer: 61.1 µM (active)

Question: What about the Potency [10] of the same compound?
Answer: 13.7 µM (active)

Question: And the Potency [3]?
Answer: 30.6 µM (active)

Question: And the Potency [4]?
Answer: 30.6 µM (active)

Question: What about the Potency [7] of the same compound?
Answer: inactive

Question: Which results are given for `Cc1cc(O)c2ccccc2c1O`?
Answer: Potency [1]: 29.8 µM (active); Potency [10]: 23.7 µM (active); Potency [5]: 19 µM (active); Potency [6]: 23.9 µM (active); Potency [8]: inactive

Question: Which Potency [1] does the source give for `Cc1ccc2oc(CN(Cc3ccccc3)C(=O)Nc3c(F)cc(F)cc3F)c(-c3ccc(Cl)cc3)c2c1` here?
Answer: inactive

Question: And the Potency [2]?
Answer: inactive

Question: And the Potency [5]?
Answer: inactive

Question: And the Potency [6]?
Answer: inactive

Question: And the Potency [7]?
Answer: inactive

Question: What about the Potency [8] of the same compound?
Answer: inactive

Question: What about the Potency [9] of the same compound?
Answer: inactive

Question: What does the source list for `NNc1nc(-c2ccccc2)cs1`?
Answer: Potency [1]: 56 µM (active); Potency [2]: inactive; Potency [5]: inactive; Potency [6]: inactive; Potency [8]: inactive; Potency [9]: inactive

Question: Which results are given for `CCCCCCCCOC(=O)c1ccc(O)cc1`?
Answer: Potency [1]: inactive; Potency [3]: inactive; Potency [4]: inactive; Potency [5]: inactive; Potency [6]: inactive; Potency [7]: inactive

Question: For `N=C1C=CC(=C(c2ccc(N)cc2)c2ccc(N)cc2)C=C1`, which Potency [1] is on record?
Answer: 24.3 µM (active)

Question: What about the Potency [2] of the same compound?
Answer: inactive

Question: What about the Potency [6] of the same compound?
Answer: inactive

Question: And the Potency [7]?
Answer: inactive

Question: What about the Potency [8] of the same compound?
Answer: inactive

Question: And the Potency [9]?
Answer: inactive

Question: For `OCCCCCCCCCCCCBr`, which Potency [1] is on record?
Answer: inactive

Question: What about the Potency [3] of the same compound?
Answer: inactive

Question: What about the Potency [4] of the same compound?
Answer: inactive

Question: And the Potency [5]?
Answer: inactive

Question: What about the Potency [6] of the same compound?
Answer: inactive

Question: What about the Potency [7] of the same compound?
Answer: inactive
